# Results taken from the supplement of paper PMC11006884.
# Of roughly 6,500 targets only a part is listed; those with a hit were picked by preference. About 2% of all pairs of compound and target were hits. A number with no mark means an inactive call.
# Compound: COC(=O)C#Cc1ccccc1 [methyl 3-phenylpropiolate]
# Test: log2 ratio of iodoacetamide-alkyne labeling of the cysteine site, DMSO over compound (competition); higher = stronger covalent engagement of the cysteine by the compound, active = 1 or more
# Details: 500 µM; treatment time 1 h; system: HEK293T cell lysate
# Method in brief: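 The log2 competition ratio per cysteine is defined as mean reporter intensity in control channels over mean reporter intensity in compound channels. Lysate from HEK293T cells (2 mg/mL) received electrophile (500 µM) or vehicle for 1 h at ambient temperature, followed by iodoacetamide alkyne for 1 h. Samples were clicked to sCIP-TMT reagents, pooled, trypsin-digested overnight at 37 °C, streptavidin-enriched, acid-eluted and run on Orbitrap Eclipse LC-MS/MS with FAIMS, with quantification in FragPipe. Three replicates with duplicate channels were used, and any cysteine quantified in only one replicate was excluded.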
# UniProt P13797, sequence (P13797 whole entry, looked up): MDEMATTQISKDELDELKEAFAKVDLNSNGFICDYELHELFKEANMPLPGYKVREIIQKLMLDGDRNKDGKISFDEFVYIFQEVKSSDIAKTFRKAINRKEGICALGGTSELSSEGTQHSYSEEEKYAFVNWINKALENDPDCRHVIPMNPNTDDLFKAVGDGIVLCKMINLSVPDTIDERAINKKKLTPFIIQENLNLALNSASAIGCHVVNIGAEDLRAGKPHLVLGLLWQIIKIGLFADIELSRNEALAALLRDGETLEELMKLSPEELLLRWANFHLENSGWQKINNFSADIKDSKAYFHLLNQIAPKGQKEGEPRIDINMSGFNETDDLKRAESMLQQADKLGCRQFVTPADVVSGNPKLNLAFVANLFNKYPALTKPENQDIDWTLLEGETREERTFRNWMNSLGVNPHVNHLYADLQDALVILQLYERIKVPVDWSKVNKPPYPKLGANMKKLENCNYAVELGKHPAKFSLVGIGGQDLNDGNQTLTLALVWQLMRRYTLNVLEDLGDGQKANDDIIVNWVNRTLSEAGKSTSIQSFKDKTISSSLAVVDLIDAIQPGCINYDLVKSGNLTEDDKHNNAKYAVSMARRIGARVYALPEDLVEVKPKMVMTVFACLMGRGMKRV
# UniProt P26038, sequence (P26038 whole entry): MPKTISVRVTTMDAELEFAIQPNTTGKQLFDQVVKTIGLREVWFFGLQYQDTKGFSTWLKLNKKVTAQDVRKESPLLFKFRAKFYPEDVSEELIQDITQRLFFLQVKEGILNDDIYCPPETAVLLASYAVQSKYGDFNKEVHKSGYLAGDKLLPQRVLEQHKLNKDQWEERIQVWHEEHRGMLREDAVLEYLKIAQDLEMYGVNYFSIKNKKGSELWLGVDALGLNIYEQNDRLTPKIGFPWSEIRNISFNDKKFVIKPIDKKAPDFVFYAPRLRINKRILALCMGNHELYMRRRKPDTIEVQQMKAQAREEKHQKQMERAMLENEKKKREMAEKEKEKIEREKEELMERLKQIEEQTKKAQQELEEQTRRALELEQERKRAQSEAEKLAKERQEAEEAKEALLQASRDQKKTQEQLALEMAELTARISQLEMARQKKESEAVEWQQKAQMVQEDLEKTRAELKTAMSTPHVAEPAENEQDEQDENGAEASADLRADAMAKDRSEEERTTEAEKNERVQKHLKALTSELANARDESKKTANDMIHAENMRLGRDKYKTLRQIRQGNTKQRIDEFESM
# UniProt P10809, sequence (P10809 whole entry, looked up): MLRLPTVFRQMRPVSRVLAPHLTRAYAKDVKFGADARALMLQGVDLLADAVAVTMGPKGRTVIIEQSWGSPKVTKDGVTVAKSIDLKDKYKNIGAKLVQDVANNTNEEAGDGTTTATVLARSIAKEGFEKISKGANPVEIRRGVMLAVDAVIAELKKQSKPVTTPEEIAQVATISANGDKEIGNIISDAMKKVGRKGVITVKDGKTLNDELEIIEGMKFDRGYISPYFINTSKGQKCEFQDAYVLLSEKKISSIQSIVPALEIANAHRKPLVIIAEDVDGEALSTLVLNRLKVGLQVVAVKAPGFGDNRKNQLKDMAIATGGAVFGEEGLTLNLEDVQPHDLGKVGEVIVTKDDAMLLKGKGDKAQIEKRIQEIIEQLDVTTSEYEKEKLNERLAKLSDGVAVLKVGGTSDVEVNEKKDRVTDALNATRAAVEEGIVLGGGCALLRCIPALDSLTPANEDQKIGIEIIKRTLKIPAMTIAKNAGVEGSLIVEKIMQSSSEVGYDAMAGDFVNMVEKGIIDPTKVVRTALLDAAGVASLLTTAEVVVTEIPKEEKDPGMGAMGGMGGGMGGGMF
# UniProt P46821, sequence (P46821 whole entry, looked up): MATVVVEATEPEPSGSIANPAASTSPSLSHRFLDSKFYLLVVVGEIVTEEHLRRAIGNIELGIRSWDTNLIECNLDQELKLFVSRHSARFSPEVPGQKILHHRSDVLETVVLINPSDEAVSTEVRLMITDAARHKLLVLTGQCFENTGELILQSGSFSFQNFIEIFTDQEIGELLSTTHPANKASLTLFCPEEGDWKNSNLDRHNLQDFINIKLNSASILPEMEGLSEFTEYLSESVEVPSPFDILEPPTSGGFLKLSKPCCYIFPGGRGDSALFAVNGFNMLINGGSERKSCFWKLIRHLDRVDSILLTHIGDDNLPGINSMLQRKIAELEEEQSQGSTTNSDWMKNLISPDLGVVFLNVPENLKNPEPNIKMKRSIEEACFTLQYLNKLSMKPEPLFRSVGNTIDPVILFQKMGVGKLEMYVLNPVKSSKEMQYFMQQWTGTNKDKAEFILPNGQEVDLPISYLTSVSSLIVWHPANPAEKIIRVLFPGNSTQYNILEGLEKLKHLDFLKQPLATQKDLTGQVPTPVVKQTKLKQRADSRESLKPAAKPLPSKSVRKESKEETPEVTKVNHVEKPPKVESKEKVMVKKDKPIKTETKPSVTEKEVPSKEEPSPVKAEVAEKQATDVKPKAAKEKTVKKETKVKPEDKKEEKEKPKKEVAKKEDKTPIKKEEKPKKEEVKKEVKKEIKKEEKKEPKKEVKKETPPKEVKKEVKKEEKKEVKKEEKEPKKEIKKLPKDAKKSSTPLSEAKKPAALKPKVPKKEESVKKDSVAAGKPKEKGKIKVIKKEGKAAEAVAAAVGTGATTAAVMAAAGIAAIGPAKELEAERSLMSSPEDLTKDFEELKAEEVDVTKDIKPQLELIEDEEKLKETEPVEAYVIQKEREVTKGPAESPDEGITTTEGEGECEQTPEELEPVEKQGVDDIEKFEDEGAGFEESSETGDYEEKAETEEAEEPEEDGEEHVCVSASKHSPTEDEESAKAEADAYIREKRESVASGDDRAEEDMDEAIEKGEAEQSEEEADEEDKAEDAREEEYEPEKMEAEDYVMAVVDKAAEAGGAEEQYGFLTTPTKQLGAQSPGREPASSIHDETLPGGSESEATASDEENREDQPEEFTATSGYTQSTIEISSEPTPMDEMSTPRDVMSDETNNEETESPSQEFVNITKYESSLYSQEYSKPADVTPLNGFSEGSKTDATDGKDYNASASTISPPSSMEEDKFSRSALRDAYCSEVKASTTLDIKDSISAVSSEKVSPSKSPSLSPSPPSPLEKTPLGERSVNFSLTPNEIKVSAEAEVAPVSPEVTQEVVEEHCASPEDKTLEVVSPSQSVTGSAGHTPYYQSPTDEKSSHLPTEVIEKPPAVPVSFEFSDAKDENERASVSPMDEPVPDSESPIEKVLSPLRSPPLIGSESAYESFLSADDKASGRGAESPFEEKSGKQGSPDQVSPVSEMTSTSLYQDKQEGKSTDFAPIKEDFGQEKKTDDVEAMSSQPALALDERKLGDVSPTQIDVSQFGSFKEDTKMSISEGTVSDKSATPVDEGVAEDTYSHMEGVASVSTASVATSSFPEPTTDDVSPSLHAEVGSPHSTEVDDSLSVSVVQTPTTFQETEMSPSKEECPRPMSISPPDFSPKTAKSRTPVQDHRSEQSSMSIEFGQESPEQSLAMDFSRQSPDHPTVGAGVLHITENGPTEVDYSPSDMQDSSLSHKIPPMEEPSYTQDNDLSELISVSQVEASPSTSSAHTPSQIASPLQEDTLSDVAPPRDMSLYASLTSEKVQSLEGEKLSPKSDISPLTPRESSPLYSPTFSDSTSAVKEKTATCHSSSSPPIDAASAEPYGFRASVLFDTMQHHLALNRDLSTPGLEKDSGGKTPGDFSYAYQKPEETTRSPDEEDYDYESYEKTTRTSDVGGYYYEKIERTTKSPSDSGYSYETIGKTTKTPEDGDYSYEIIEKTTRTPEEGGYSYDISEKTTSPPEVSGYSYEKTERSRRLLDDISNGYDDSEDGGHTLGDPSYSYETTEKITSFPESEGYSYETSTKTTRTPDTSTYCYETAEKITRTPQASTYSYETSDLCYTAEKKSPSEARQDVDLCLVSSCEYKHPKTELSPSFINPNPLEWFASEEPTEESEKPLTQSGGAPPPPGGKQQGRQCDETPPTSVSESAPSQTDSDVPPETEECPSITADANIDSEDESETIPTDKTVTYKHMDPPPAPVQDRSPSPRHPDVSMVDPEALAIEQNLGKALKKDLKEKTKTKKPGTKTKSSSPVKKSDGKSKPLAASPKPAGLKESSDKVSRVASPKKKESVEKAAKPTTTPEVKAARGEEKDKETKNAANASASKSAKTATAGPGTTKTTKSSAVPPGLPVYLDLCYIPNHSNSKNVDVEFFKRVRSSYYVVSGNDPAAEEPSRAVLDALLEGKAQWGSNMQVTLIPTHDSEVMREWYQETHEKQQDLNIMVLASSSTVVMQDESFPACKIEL
# UniProt P14625, sequence (P14625 whole entry, looked up): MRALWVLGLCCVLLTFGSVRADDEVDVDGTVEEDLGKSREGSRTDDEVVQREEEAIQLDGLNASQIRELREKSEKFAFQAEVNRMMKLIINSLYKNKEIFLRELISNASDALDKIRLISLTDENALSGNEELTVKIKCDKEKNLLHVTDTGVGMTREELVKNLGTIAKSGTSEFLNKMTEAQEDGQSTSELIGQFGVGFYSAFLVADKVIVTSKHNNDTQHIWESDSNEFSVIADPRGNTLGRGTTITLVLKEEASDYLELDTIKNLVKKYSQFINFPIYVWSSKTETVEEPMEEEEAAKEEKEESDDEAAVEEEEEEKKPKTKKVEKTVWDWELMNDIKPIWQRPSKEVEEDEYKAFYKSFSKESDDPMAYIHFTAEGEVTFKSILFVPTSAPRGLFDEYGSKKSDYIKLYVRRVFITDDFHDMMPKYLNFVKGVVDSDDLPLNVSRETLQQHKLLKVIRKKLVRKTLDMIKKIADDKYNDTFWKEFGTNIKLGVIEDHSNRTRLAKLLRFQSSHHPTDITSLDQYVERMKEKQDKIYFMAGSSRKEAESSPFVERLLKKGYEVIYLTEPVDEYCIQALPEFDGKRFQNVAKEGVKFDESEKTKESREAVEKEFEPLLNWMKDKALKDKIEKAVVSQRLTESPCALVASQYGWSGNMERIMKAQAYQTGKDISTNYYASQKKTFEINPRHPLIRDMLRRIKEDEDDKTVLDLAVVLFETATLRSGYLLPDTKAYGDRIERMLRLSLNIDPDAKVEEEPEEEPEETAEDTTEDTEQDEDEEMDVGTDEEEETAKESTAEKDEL
row,Target,log2 ratio of iodoacetamide-alkyne labeling
1,HNRNPA3 C85 (UniProt P51991),0.23
2,TAGLN2 C38 (UniProt P37802),-0.0194
3,STIP1 C339 (UniProt P31948),0.0728
4,ETFB C42 (UniProt P38117),0.207
5,PLS3 C33 (UniProt P13797),1.04 (active)
6,MSN C284 (UniProt P26038),-0.16
7,DCK C9 (UniProt P27707),1.15 (active)
8,MBD3 C172 (UniProt O95983),0.114
9,ASS1 C132 (UniProt P00966),0.124
10,HSPD1 C442 (UniProt P10809),1.2 (active)
11,CAPZB C206 (UniProt P47756),0.316
12,RAP1GDS1 C85 (UniProt P52306),0.197
13,CPSF4 C110 (UniProt O95639),-0.138
14,LRPPRC C863 (UniProt P42704),-0.00586
15,ARF4 C62 (UniProt P18085),-0.015
16,CAST C413 (UniProt P20810),0.756
17,CAPN2 C301 (UniProt P17655),2.17 (active)
18,LDHB C294 (UniProt P07195),-0.0731
19,UROD C308 (UniProt P06132),0.28

row,Target,log2 ratio of iodoacetamide-alkyne labeling
1,DSP C174 (UniProt P15924),1.06 (active)
2,IMPDH2 C140 (UniProt P12268),1.11 (active)
3,MAP1B C2088 (UniProt P46821),0.329
4,MDH2 C128 (UniProt P40926),-0.335
5,NF1 C383 (UniProt P21359),0.376
6,UniProt O96017_C539,0.494
7,TMPO C570 (UniProt P42166),1.16 (active)
8,UniProt P42677_C77,1.73 (active)
9,HPRT1 C206 (UniProt P00492),0.0837
10,RPL4 C208 (UniProt P36578),0.273
11,EEF2 C651 (UniProt P13639),0.0919
12,UniProt P14618_C424,-0.246
13,HSPA4L C421 (UniProt O95757),-0.0563
14,HSP90B1 C645 (UniProt P14625),-0.0466
15,CAPZA2 C111 (UniProt P47755),0.0355
16,CAMLG C123 (UniProt P49069),0.308
17,MKI67 C2206 (UniProt P46013),0.603
18,RPL17 C144 (UniProt P18621),0.131
